miR-21 reporter = qHTS Assay for Modulators of miRNAs and/orActivators of miR-21; HeLa miR-21 FLuc reporter, luciferase, 48 h; Potency, µM (top dose mostly 38.3 µM), for the others: at the highest dose activity change, positive = activation, actives largely listed as activators; 340,000 tested, under 10 active; AID 2288, 2010;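 further: % of control where 0% means no effect; miR-21 action dims this reporter so a rising signal means less miR-21 action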
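Luminescence from a firefly luciferase reporter carrying a miR-21 binding site downstream, stably expressed under a CMV promoter in HeLa cells that make miR-21 endogenously, reports miRNA modulation after 48 h compound exposure up to approximately 40uM final.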
A549 tox = Nrf2 qHTS screen for inhibitors: counterscreen for cytotoxicity; AID 504648, 2011; A549 ARE-Fluc cells, CellTiter-Fluor viability, 18-24 h; Potency, µM (titrated, usually from 46 µM), for the others: at the highest dose activity change, negative = cytotoxicity, most hits filed as inhibitors; actives 0.16% (n = 390,000); further: potency means the concentration at half of the fitted maximal effect; on the % scale 0 is the no-effect control and ±100 the full control effect
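A549 ARE_Fluc cells in 5% FBS OPTI-MEM were exposed to compounds in concentration-response for 18-24 h at 37 deg C. Viability was read by CellTiter-Fluor fluorescence (Ex 405/Em 525) after 30 min, before the luciferase read.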
Nrf2 block = Nrf2 qHTS screen for inhibitors; A549 ARE-Fluc reporter, luciferase luminescence, 18-24 h; Potency, µM (highest dose often 46 µM), for inactives: at the top dose activity change, negative = inhibition, most hits filed as inhibitors; actives 2.1% (n = 360,000); further: potency means the concentration at half of the fitted maximal effect; on the % scale 0 is the no-effect control and ±100 the full control effect; nearly all actives have a fitted effect of over 60% in size
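A549 ARE_Fluc cells (5000/well, 5% FBS OPTI-MEM) pre-incubated 2 h, then treated with compounds 18-24 h at 37C/5% CO2 in concentration-response. CellTiter-Fluor viability read first; BugLite luciferase luminescence after 15 min at room temperature gives Nrf2 activity.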
Nrf2 activator = qHTS of Nrf2 Activators. actives 0.31% (n = 410,000). AREc32 ARE-luciferase reporter (MCF7-derived line), luminescence, 24 h. Potency, µM (highest dose often 46.1 µM), without a hit: at the highest dose activation, most hits filed as activators; further: potency means the concentration at half of the fitted maximal effect; % of control where 0% means no effect; nearly all actives have a fitted effect of over 65% in size
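Nrf2 activation is followed as ARE-luciferase induction in the AREc32 line after one day of compound treatment; luminescence is read with Steady-Glo.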
IL2 activator = qHTS of IL-2 Activators; IL-2 activation reporter assay, cell-based qHTS; stimulated with anti-CD3/CD4/CD28 beads; in transgenic mouse T cells; activation, % (series mostly up to about 46 µM); actives 0.065% (n = 360,000); AID 652025, 2013; in the data active means activation above about 50%; inconclusive means mostly about 30% to 49%; further: 0% is about no effect
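Using fluorescent plate cytometry, EGFP and DsRed are detected in transgenic mouse T cells stimulated 18 h at 37 degrees C with antibody-coated beads after 60 min compound pretreatment.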
ClpP mod = qHTS Assay for Activators of ClpP. purified B. subtilis ClpP, FRET peptide cleavage, 20 min. Potency, µM (titrated, usually from 57.5 µM), for inactives: at the top dose activity change, negative = active. ATP-dependent Clp protease proteolytic subunit (Bacillus subtilis (strain 168)), P80244. actives 1.9% (n = 340,000). AID 651965, 2013; active means well fitted falling curve with a large enough effect; inconclusive means small, poorly fitted or top-dose-only effect; inactive means no such curve, though single readings can be large or run the other way; further: potency means the concentration at half of the fitted maximal effect; the source files actives as falling curves though it sought activators and does not explain the sign; nearly all actives have a fitted effect of over 65% in size
Target sequence (P80244 whole entry, looked up): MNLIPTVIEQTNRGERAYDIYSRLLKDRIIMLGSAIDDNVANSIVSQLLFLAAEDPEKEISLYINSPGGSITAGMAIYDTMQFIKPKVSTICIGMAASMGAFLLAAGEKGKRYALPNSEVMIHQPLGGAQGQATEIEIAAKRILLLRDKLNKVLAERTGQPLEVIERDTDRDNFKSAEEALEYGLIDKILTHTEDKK
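FRET quenching reversal measured ClpP activation: 10 microg/mL B. subtilis ClpP at pH 8 with the FRET-FV decapeptide, read at 430 nm after 320 nm excitation. The 20-min minus 0-min signal was scaled between DMSO/no-enzyme wells and ADEP (5.8 microM final).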
* = called active by the depositor; ? = inconclusive; . = no result given; [ ] = another dose, or the depositor's remark. In the library only some 3.7% were active in any assay of this set; here they are far more common. Unless noted, the call rests on the fitted dose curve; in most records, active means well fitted curve in the direction sought with a large enough effect; inconclusive means small, poorly fitted or top-dose-only effect, or another doubt; inactive means no such curve, though single readings can be large; an effect the other way counts as inactive or inconclusive.

SMILES	miR-21 reporter	A549 tox	Nrf2 block	Nrf2 activator	IL2 activator	ClpP mod
CCC(C)(C)c1ccc(Oc2cccc(C(=O)O)c2)cc1	-38.8%	0.9%	?	3.8%	0.1	.
O=C1CCCC1C(=O)Nc1ccc2ccccc2c1 (centres undefined)	-34.2%	-3.7%	-0.7%	3.8%	-1.6	-1.9%
CCC1CN(C(=O)N2CCC(C(=O)NCCc3ccc(Cl)cc3)CC2)c2ccccc2O1 (centres undefined)	3.5%	-1.0%	10.4%	0.5%	.	-1.1%
Cc1cccc(Cn2nnc3c2C(=O)c2ccccc2C3=O)c1	29.4%	?	20.6µM*	0.1%	1.2	-2.0%
Cc1ccc(C(=O)N(C)CCOc2ccccc2)cc1S(=O)(=O)N1CCCCC1	.	-17.0%	20.6µM*	-0.9%	0.5	1.0%
Cc1ccc(S(=O)(=O)NC(N)=NCCC[C@@H](N)C(=O)Nc2cc(C(F)(F)F)ccc2Cl)cc1	.	-27.4%	?	.	.	.
Cc1nc2ccn(Cc3cccs3)c(=O)c2cc1C(=O)NCc1ccc(Br)cc1	16.3%	-3.3%	-5.4%	5.8%	.	4.4%
O=C(CSc1nc2[nH]c(=O)cc(O)c2s1)Nc1nncs1	.	2.6%	5.8%	-0.8%	-0.5	.
COc1cc2c(-c3ccccc3Cl)nc3c(c(C)nn3-c3ccccc3)c2cc1OC	-2.1%	-2.3%	-6.2%	-0.6%	.	4.1%
CC(=O)Nc1c(C)nn(-c2ccccc2)c1N1CCC(C(=O)Nc2ccccc2F)CC1	-3.9%	-17.5%	.	3.4%	.	-3.7%
COc1cccc(OC)c1C(=O)Nc1ccc(-c2nc3ncccc3o2)cc1	-37.5%	-8.9%	-16.2%	3.7%	.	28.2µM*
Cc1ccc(-c2ccc(=O)n(CC(=O)NCc3ccco3)n2)cc1	-1.3%	-0.2%	15.0%	2.3%	-3.0	-13.1%
CC/C(C)=N\N=C\c1c(O)n(CC)c2cc(C3=NNC(=O)CC3)ccc12	-19.9%	-7.9%	.	6.1%	0.8	-7.2%
CCN(Cc1ccccc1)S(=O)(=O)c1ccc(C(=O)Nc2nnc(C)o2)cc1	26.7%	-9.6%	13µM*	-0.9%	-0.7	-0.5%
CCC(=O)NC(=S)Nc1ccccc1F	-7.2%	-0.4%	15.7%	3.3%	-1.1	12.6µM*
CCOc1ccccc1CNC(=O)Cn1c(-c2ccccc2)cc(C(C)=O)c1C	-4.8%	-14.0%	?	-0.9%	.	-1.1%
CC(C)OCCCNC(=S)N1CCC(C(=O)c2ccc(Cl)cc2)CC1	10.6%	5.0%	?	2.5%	-1.1	-0.4%
COc1cccc(/C=C/c2ccc3ccccc3[n+]2C)c1OC	.	.	.	.	.	4.2%
CCOc1cc(N2CCOCC2)c(OCC)cc1NC(=O)c1ccc(OCc2c(C)noc2C)c(OC)c1	-2.7%	-0.2%	-27.9%	-0.1%	-1.1	11.2µM*
Cc1cccc(CS(=O)(=O)c2ncc(Cl)c(C(=O)Nc3c(C)cccc3C)n2)c1	?	?	14.6µM*	-1.9%	-3.6	1.8%
CSc1ccc(CCNC(=O)CCn2c(=O)c3cccn3c3ccc(F)cc32)cc1	-1.2%	-0.9%	25.2%	0.6%	.	?
N=c1ccn(CC(=O)c2ccc(-c3ccccc3)cc2)cc1	21.7%	?	7.31µM*	6.1%	-1.4	.
Cc1ccc(NC(=O)c2ccc(F)c(S(=O)(=O)N3CCOCC3)c2)cc1F	13.7%	-22.8%	13µM*	2.3%	-0.7	-1.4%
COc1ccccc1NC1=Nc2cccc3cccc1c23	-14.7%	25.9µM*	-27.5%	0.1%	-3.2	.
CCOC(=O)N1CCN(c2nc3ccccc3nc2C(C#N)S(=O)(=O)c2ccc(C)cc2)CC1 (centres undefined)	-10.2%	-5.5%	6.3%	-0.4%	?	31.6µM*
SMILES	miR-21 reporter	A549 tox	Nrf2 block	Nrf2 activator	IL2 activator	ClpP mod
O=S(=O)(c1ccccc1)n1ccc(-c2cnc(-c3ccccc3)s2)n1	-47.6%	1.1%	-17.2%	3.6%	1.9	14.1µM*
COCCN(Cc1ccccc1)C(=S)Nc1ccc(OC(F)F)cc1	0.6%	0.0%	-15.5%	0.5%	-5.0	.
Cc1cc(NS(=O)(=O)c2ccc3c(c2)CCC(=O)N3)ccc1Cl	.	-0.8%	?	.	.	.
Cc1ccc2[nH]c(=O)c(C(c3nnnn3CC3CCCO3)N3CCOCC3)cc2c1 (centres undefined)	2.9%	-3.4%	12.3%	-0.7%	1.1	22.4µM*
CCCCCc1ccc(OCCCC[n+]2ccccc2)c(CCCCC)c1	?	?	18.4µM*	-1.5%	-0.8	.
COc1ccc(CCNC(=O)COC(=O)CCC(=O)c2ccc(F)cc2)cc1OC	1.1%	0.1%	14.3%	0.2%	-2.5	31.6µM*
Cn1c(=O)c2c(nc(NCc3ccc4c(c3)OCO4)n2Cc2ccccc2)n(C)c1=O	19.9%	?	.	3.2%	0.4	-7.4%
COc1cc(Cl)c(C)cc1NC(=O)c1cc2c(Cl)nc3ccc(C)cc3c2s1	3.7%	0.0%	5.6%	6.0%	.	-1.8%
Cc1cc(Cl)ccc1OCC(=O)NCC(c1cccs1)N1CCOCC1 (centres undefined)	.	-4.8%	18.4µM*	0.1%	-1.9	-1.0%
Cc1ccc(NC(=O)c2ccccc2NS(=O)(=O)c2ccc(Cl)s2)cc1S(=O)(=O)N1CCOCC1	?	?	23.1µM*	2.1%	-0.4	-3.1%
CCC1CCc2sc(C(=O)NNC(=O)c3ccncc3)cc2C1 (centres undefined)	.	0.0%	-4.8%	-0.7%	-5.4	14.1µM*
CC(C)n1c(-c2ccco2)csc1=Nc1cccnc1	-5.6%	-9.5%	12.6µM*	4.2%	-2.1	-1.5%
Cc1cc2c(nn1)CCC/C2=N\O	-7.0%	0.5%	-2.1%	0.3%	-3.3	17.8µM*
Cc1ccc(Nc2nc(-c3c(C)nc4ccccn34)cs2)cc1	28.2%	?	?	4.5%	-0.5	28.2µM*
CCN(CC)C(=O)c1sc2c(c1C)c(=O)n(-c1ccccc1)c(=O)n2CC(=O)Nc1ccc(C)cc1C	4.0%	0.8%	.	-0.4%	.	-5.3%
O=C(CNCc1ccccc1Cl)Nc1cc(S(=O)(=O)N2CCOCC2)ccc1Cl	.	-13.3%	16.4µM*	7.5%	-0.6	-2.5%
CCCCCc1ccc(OCCCC[n+]2ccc(C)cc2)c(CCCCC)c1	?	-18.5%	10.3µM*	-1.7%	-3.4	-1.7%
Cc1cc(C(=O)CSc2nc(N)cc(=O)[nH]2)c(C)n1-c1ccc(OC(F)F)cc1	19.6%	-18.0%	18.4µM*	3.0%	-1.1	31.6µM*
COc1ccc(N(CC(C)C)S(=O)(=O)c2nnc(NC(=O)c3cccs3)s2)cc1	23.7%	-14.3%	20.6µM*	0.6%	.	-4.1%
COc1ccc(NC(=O)c2sc3nc(-c4cccnc4)ccc3c2N)cc1	-10.6%	0.8%	?	-0.2%	?	.

Screening results from PubChem.
